Reference: PubChem BioAssay AID1159580 (chemical genetic matrix, 2015)
Among all 5,500 compounds or so, about 2,000 (36%) were called active. Roughly 18% stayed inconclusive and do not appear here. The list shows a part of the results. Unmarked numbers belong to inactive results. Cut-off read from the data, not from the text of the source: active = normalized growth mostly below about 0.91 (no sharp cut-off); inconclusive = no clear call, values can overlap the other calls; inactive = mostly above about 0.92.

Assay: chemical genetic growth profiling, strain panel (AID 1159580);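 note: tested at 20 µM; growth read once vehicle control cultures reached saturation at 30 °C; 1 = growth at the plate median or of vehicle wells; lower values mean less growth of the strain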
Conditions: S. cerevisiae deletion strains, growth OD
[1] = locus YAL040C, strain CLN3, hits give low values
[2] = locus YCL061C, strain MRC1 (second series), hits give low values
[3] = locus YDR363W, strain ESC2, hits give low values
[4] = locus YER002W, strain NOP16, hits give low values
[5] = locus YJR075W, strain HOC1, hits give low values
[6] = locus YNL128W, strain TEP1, hits give low values
[7] = locus YNL175C, strain NOP13, hits give low values
[8] = locus YNL197C, strain WHI3, hits give low values
[9] = locus YNL224C, strain SQS1, hits give low values
[10] = locus YNL322C, strain KRE1, hits give low values
[11] = locus YOR083W, strain WHI5 (second series), hits give low values
[12] = locus YPL055C, strain LGE1, hits give low values

SMILES | normalized growth [1] | normalized growth [2] | normalized growth [3] | normalized growth [4] | normalized growth (locus YGR078C, strain PAC10, hits give low values) | normalized growth [5] | normalized growth [6] | normalized growth [7] | normalized growth [8] | normalized growth [9] | normalized growth [10] | normalized growth [11] | normalized growth [12] | normalized growth (locus YGR229C, strain SMI1, hits give low values) | normalized growth (locus YMR307W, strain GAS1, hits give low values) | normalized growth (locus YNL153C, strain GIM3, hits give low values)
OCCN1CCN(CC/C=C2/c3ccccc3Sc3ccc(C(F)(F)F)cc32)CC1 | 1.04 | 0.973 | 0.923 | 1.01 | 0.975 | 0.942 | 1.02 | 1.07 | 1.02 | 1.05 | 0.974 | 0.887 | 0.87 (active) | – | – | –
CN(C)S(=O)(=O)c1ccc2c(c1)/C(=C/c1cc3c([nH]1)CCCC3)C(=O)N2 | 1.07 | 0.995 | 0.983 | 0.983 | – | 1.01 | 0.982 | 0.976 | 0.995 | 0.983 | 0.983 | 1 | 0.985 | 0.972 | 0.996 | 0.977
